Reference: the supplement of paper PMC13380429

Test system: Vero E6 infected with SARS-CoV-2
Test: inhibition of SARS-CoV-2 cytopathic effect; higher = more antiviral protection, active = above 15
Conditions: 48 h

Measured: inhibition of SARS-CoV-2 cytopathic effect

CC(C)CC(=O)N[C@H](C(=O)N[C@H](C(=O)N[C@@H](CC(C)C)[C@@H](O)CC(=O)N[C@@H](C)C(=O)N[C@@H](CC(C)C)[C@@H](O)CC(=O)O)C(C)C)C(C)C [pepstatin]
inactive: 1 nM 1.4% | 8.33 nM 0.77% | 100 nM -0.17% | 833.33 nM -1.52% | 10000 nM -4.53%

NNCCc1ccccc1 [phenelzine]
inactive: 1 nM 1.22% | 8.33 nM -0.85% | 100 nM -0.27% | 833.33 nM -0.81% | 10000 nM 3%

C[C@H](c1ccc(F)cc1CCCC(=O)O)N(c1cc(F)ccc1F)S(=O)(=O)c1ccc(Cl)cc1
inactive: 1 nM -1.95% | 8.33 nM -1.39% | 100 nM -1.46% | 833.33 nM -3.65% | 10000 nM -5.49%

Cc1cccc(-c2[nH]c(C(C)(C)C)nc2-c2ccc3nccnc3c2)n1
inactive: 1 nM 3.48% | 8.33 nM -0.18% | 100 nM 0.8% | 833.33 nM 0.91% | 10000 nM 1.69%

CCc1ccc(C2=CC(C)(C)Sc3ccc(C#Cc4ccc(C(=O)O)cc4)cc32)cc1
inactive: 1 nM 0.1% | 8.33 nM 2.14% | 100 nM 1.4% | 833.33 nM 1.53% | 10000 nM 3.68%

Cc1cc(C(C)(C)C)cc(C)c1CC1=NCCN1 [xylometazoline]
inactive: 1 nM -7.36% | 8.33 nM -8.77% | 100 nM -5.88% | 833.33 nM -7.35% | 10000 nM -6.68%

CC(=O)[C@]1(N)Cc2c(O)c3c(c(O)c2[C@@H](O[C@H]2C[C@H](O)[C@H](O)CO2)C1)C(=O)c1ccccc1C3=O [amrubicin]
inactive: 1 nM 2.67% | 8.33 nM -2.31% | 100 nM -3.18% | 833.33 nM -3.9% | 10000 nM -0.58%

C[C@@]1(CO)[C@H](O)CC[C@@]2(C)[C@H]1CC[C@H]1C[C@@H]3C[C@@]12CC[C@]3(O)CO [aphidicolin]
inactive: 1 nM -5.87% | 8.33 nM -3.68% | 100 nM -2.81% | 833.33 nM -0.76% | 10000 nM -2.66%

CNC(=O)c1ccc(C)c(-n2c(C)cc(OCc3ccc(F)cc3F)c(Br)c2=O)c1
inactive: 1 nM -1.52% | 8.33 nM -2.37% | 100 nM -3.51% | 833.33 nM -2.74% | 10000 nM -7.45%

Oc1cc2c(cc1O)[C@H]1c3ccccc3CN[C@@H]1CC2 (racemic) [dihydrexidine]
inactive: 1 nM -2.37% | 8.33 nM -1.57% | 100 nM 0.62% | 833.33 nM -2.04% | 10000 nM 2.92%

O=C(O)CSc1nnc(Br)n1-c1ccc(C2CC2)c2ccccc12 [lesinurad]
inactive: 1 nM -0.42% | 8.33 nM -0.65% | 100 nM 2.45% | 833.33 nM 0.63% | 10000 nM -2.06%

COc1cc2ncn(-c3cc(OCc4ccccc4C(F)(F)F)c(C(N)=O)s3)c2cc1OC
inactive: 1 nM -9.5% | 8.33 nM -5.03% | 100 nM -7.65% | 833.33 nM -5.41% | 10000 nM -1.95%

CCOC(=O)OC(C)OC(=O)[C@@H]1N2C(=O)[C@@H](NC(=O)[C@H](N)c3ccccc3)[C@H]2SC1(C)C (stereo not given in full) [bacampicillin]
inactive: 1 nM 8.5% | 8.33 nM 1.16% | 100 nM -0.89% | 833.33 nM -1.91% | 10000 nM -2.49%

O=C(O[C@@H]1Cc2c(O)cc(O)cc2O[C@@H]1c1cc(O)c(O)c(O)c1)c1cc(O)c(O)c(O)c1 [epigallocatechin-gallate-(-)]
inactive: 1 nM -3.81% | 8.33 nM 2.17% | 100 nM 0.79% | 833.33 nM 1.05% | 10000 nM 0.98%

CC[C@H](c1ccc(O)cc1)[C@@H](CC)c1ccc(O)cc1 [hexestrol]
inactive: 1 nM -3.59% | 8.33 nM -0.58% | 100 nM -0.76% | 833.33 nM -3.14% | 10000 nM 2.9%

Cc1cc(C2CCCCC2)n(O)c(=O)c1 [ciclopirox]
inactive: 1 nM 0.88% | 8.33 nM 1.21% | 100 nM 0.99% | 833.33 nM -0.09% | 10000 nM -2.68%

Cc1cccc(Nc2ccccc2C(=O)O)c1C [mefenamic-acid]
inactive: 1 nM -0.88% | 8.33 nM 1.67% | 100 nM 1.5% | 833.33 nM -1.03% | 10000 nM -0.56%
